Assay results as given in the supplement of paper PMC6089552.
The campaign covered roughly 3,200 compounds. About 300 (9.4%) showed activity. The sample as a whole holds a higher share of actives than the screen did.

Test system: A673/TR/shEF
Test: cell viability (LOESS-normalised, relative to median of negative controls) (log2 ratio); higher = more viable cells (less compound effect), active = hit call of the paper (over 3 MAD below the median)
Conditions: treatment time: 72 h
Summary of the method: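 For three days, A673/TR/shEF Ewing sarcoma cells in 384-well plates (1,500 per well) were treated with library compounds at two or more concentrations or with DMSO controls, after doxycycline had been added or withheld 24 h beforehand to induce EWS-FLI1 shRNA knockdown. Viability was read by CellTiter-Glo luminescence on an Envision reader. The data were LOESS-corrected per plate, divided by the median of negative controls and log2-transformed.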

[1] = 0.25 µM, library screen: screen1, EWS-FLI1 expression: high (no doxycycline)
[2] = 0.25 µM, library screen: screen1, EWS-FLI1 expression: low (doxycycline-induced shRNA knockdown)
[3] = 2.5 µM, library screen: screen1, EWS-FLI1 expression: high (no doxycycline)
[4] = 2.5 µM, library screen: screen1, EWS-FLI1 expression: low (doxycycline-induced shRNA knockdown)
[5] = 0.25 µM, library screen: screen2, EWS-FLI1 expression: high (no doxycycline)
[6] = 0.25 µM, library screen: screen2, EWS-FLI1 expression: low (doxycycline-induced shRNA knockdown)
[7] = 2.5 µM, library screen: screen2, EWS-FLI1 expression: high (no doxycycline)
[8] = 2.5 µM, library screen: screen2, EWS-FLI1 expression: low (doxycycline-induced shRNA knockdown)
[9] = 0.103 µM, library screen: screen3, EWS-FLI1 expression: high (no doxycycline)
[10] = 0.103 µM, library screen: screen3, EWS-FLI1 expression: low (doxycycline-induced shRNA knockdown)
[11] = 0.308 µM, library screen: screen3, EWS-FLI1 expression: high (no doxycycline)
[12] = 0.308 µM, library screen: screen3, EWS-FLI1 expression: low (doxycycline-induced shRNA knockdown)
[13] = 0.926 µM, library screen: screen3, EWS-FLI1 expression: high (no doxycycline)
[14] = 0.926 µM, library screen: screen3, EWS-FLI1 expression: low (doxycycline-induced shRNA knockdown)
[15] = 2.8 µM, library screen: screen3, EWS-FLI1 expression: high (no doxycycline)
[16] = 2.8 µM, library screen: screen3, EWS-FLI1 expression: low (doxycycline-induced shRNA knockdown)
[17] = 8.3 µM, library screen: screen3, EWS-FLI1 expression: high (no doxycycline)
[18] = 8.3 µM, library screen: screen3, EWS-FLI1 expression: low (doxycycline-induced shRNA knockdown)
[19] = 25 µM, library screen: screen3, EWS-FLI1 expression: high (no doxycycline)
[20] = 25 µM, library screen: screen3, EWS-FLI1 expression: low (doxycycline-induced shRNA knockdown)

Measured: cell viability (log2)

COc1cc(C2NC(=O)NC(C)=C2C(=O)Nc2cccc(Cl)c2)cc(OC)c1OC (stereo not given)
inactive: [1] 0.0796 | [2] 0.0843 | [3] 0.0754 | [4] -0.0585

O[Si](CCCN1CCCCC1)(c1ccc(F)cc1)C1CCCCC1 (stereo not given)
inactive: [5] 0.132 | [6] 0.0854 | [7] 0.109 | [8] 0.178

Cc1c(NC(=O)Nc2ccc3ccccc3c2)c(=O)n(-c2ccccc2)n1C
inactive: [1] 0.0897 | [2] 0.113 | [3] 0.056 | [4] 0.16

CC1(C)C(=O)N(CCN2CCC(C(=O)c3ccc(F)cc3)CC2)c2ccccc21
inactive: [9] -0.034 | [10] 0.0315 | [5] 0.081 | [6] 0.0775 | [11] 0.05 | [12] 0.0455 | [13] 0.00913 | [14] 0.0245 | [7] 0.0771 | [8] 0.0581 | [15] -0.0171 | [16] 0.0924 | [17] -0.00458 | [18] 0.0164 | [19] 0.0894 | [20] 0.0236

Cc1nc2ccccn2c(=O)c1CCN1CCC(C(=O)c2ccc(F)cc2)CC1
inactive: [1] 0.119 | [2] 0.184 | [5] 0.229 | [6] 0.127 | [3] 0.124 | [4] 0.101 | [7] 0.243 | [8] 0.107

O=C(c1ccc(F)cc1)C1CCN(CCn2c(=O)[nH]c3ccccc3c2=O)CC1
active: [5] -0.282 | [6] -0.245 | [7] -2.12 | [8] -2.83

COc1ccc2c(c1)CC[C@@H]1[C@@H]2CC[C@]2(C)[C@@H](NCCCCCCN3C(=O)CCC3=O)CC[C@@H]12
inactive: [5] 0.149 | [6] 0.104 | [7] 0.246 | [8] 0.108

COc1cccc2c(C)cc(=O)[nH]c12
inactive: [1] 0.0638 | [2] 0.0801 | [3] 0.144 | [4] 0.0702

C[C@@H]1CCC2[C@@H](C)[C@@H](O)O[C@@H]3OC4(C)CC[C@@H]1[C@@]23OO4 (stereo not given in full)
inactive: [1] 0.104 | [2] 0.00583 | [3] 0.029 | [4] -0.122

CN(C)c1ccc(C=C2SC(=S)N(c3ccc(F)cc3)C2=O)cc1
inactive: [1] 0.0645 | [2] 0.154 | [3] 0.09 | [4] 0.192

C=CC(C)(C)c1c2c(c(O)c3c(=O)c4ccc(O)c(O)c4oc13)C=CC(C)(C)O2
inactive: [1] -0.0194 | [2] 0.182 | [3] -0.0746 | [4] 0.15

CC1C(=O)CC2CC1C2(C)C (stereo not given)
active: [1] -0.106
inactive: [2] 0.0655 | [3] 0.091 | [4] 0.103

NC(=O)c1ccccc1NC(=O)c1cc2ccccc2o1
inactive: [1] 0.112 | [2] 0.167 | [3] 0.0735 | [4] 0.103

O=C(O)CCCCCCCCCCCCC1C=CCC1 (stereo not given)
inactive: [1] 0.109 | [2] -0.0641 | [3] 0.133 | [4] 0.00345

CO[C@H]1C[C@H](O[C@@H]2/C(C)=C/C[C@@H]3C[C@@H](C[C@]4(CC[C@H](C)[C@@H](C5CCCCC5)O4)O3)OC(=O)[C@@H]3C=C(C)/C(=N/O)[C@H]4OC/C(=C\C=C\[C@@H]2C)[C@]43O)O[C@@H](C)[C@@H]1O
inactive: [1] 0.0971 | [2] 0.0732 | [3] 0.0965 | [4] 0.0106

CCC(C)[C@H]1O[C@]2(CC[C@@H]1C)CC1C[C@@H](C/C=C(\C)[C@@H](O[C@H]3C[C@H](OC)[C@@H](OC4C[C@H](OC)[C@@H](O)[C@H](C)O4)[C@H](C)O3)[C@@H](C)/C=C/C=C3\CO[C@@H]4[C@H](O)C(C)=C[C@@H](C(=O)O1)[C@]34O)O2.CO[C@H]1CC(O[C@H]2[C@H](C)O[C@@H](O[C@@H]3/C(C)=C/C[C@@H]4CC(C[C@]5(CC[C@H](C)[C@@H](C(C)C)O5)O4)OC(=O)[C@@H]4C=C(C)[C@@H](O)[C@H]5OC/C(=C\C=C\[C@@H]3C)[C@]54O)C[C@@H]2OC)O[C@@H](C)[C@@H]1O (stereo not given in full)
inactive: [9] 0.062 | [10] 0.111 | [5] 0.0727 | [6] 0.0714 | [11] -0.0408 | [12] 0.0112 | [13] -0.0851 | [14] -0.0397 | [8] -0.0072
active: [7] -0.104 | [15] -0.279 | [16] -0.285 | [17] -0.239 | [18] -0.115 | [19] -3.03 | [20] -1.99

Cc1cc(=O)c2c(O)c3c(cc2o1)OC(C)(C)CC3
inactive: [1] -0.0169 | [2] 0.014 | [3] 0.0268 | [4] 0.147

CCC[C@H]1CC2=C(C[C@@H](CC)CC3=C1C(=O)OC3=O)C(=O)OC2=O
inactive: [1] 0.0818 | [2] 0.0576 | [3] 0.117 | [4] 0.0649

Cc1sc2c(=O)n3c(nc2c1C(=O)NCCc1ccccc1)CCCCC3
inactive: [1] 0.129 | [2] 0.0568 | [3] 0.167 | [4] 0.136

CC(C)CCC[C@@H](C)C1CC[C@H]2[C@@H]3CCC4=CC(=O)C=C[C@]4(C)[C@H]3CC[C@]12C (stereo not given in full)
inactive: [1] 0.107 | [2] 0.0599 | [3] 0.105 | [4] 0.0638

c1ccc([C@@H]2CCC[C@@H]2NC2=NCCCCCCCCCCC2)cc1
inactive: [5] 0.117 | [6] 0.0677 | [7] 0.18 | [8] 0.156

CC1(C)C[C@@]23C(=O)CC[C@@H](O)C2(C)CC[C@H]13 (stereo not given in full)
inactive: [1] 0.0615 | [2] -0.0504 | [3] 0.0572 | [4] 0.0807

COc1c(O)cc(C2Oc3c(c(O)cc(O)c3[C@H]3c4c(O)cc(O)cc4O[C@H](c4ccc(O)cc4)[C@@H]3O)C[C@H]2O)cc1O (stereo not given in full)
inactive: [9] -0.000188 | [10] 0.0292 | [11] -0.0295 | [12] -0.00938 | [13] 0.0249 | [14] 0.0493 | [15] -0.0107 | [16] 0.0655 | [17] 0.0329 | [18] 0.11 | [19] 0.0402 | [20] 0.209

CN1CC[C@H](c2c(O)cc(O)c3c(=O)cc(-c4ccccc4Cl)oc23)[C@H](O)C1
active: [9] -0.182 | [11] -0.451 | [12] -0.231 | [13] -1.4 | [14] -1.66 | [15] -3.54 | [16] -2.88 | [17] -4.29 | [18] -4.28 | [19] -4.33 | [20] -4.3
inactive: [10] -0.0654

CC(=O)OC1CC[C@@]2(C)C(CC[C@]3(C)C2CCC2C4CC(C)(C)CCC4(C(=O)O)CC[C@]23C)C1(C)C (stereo not given in full)
inactive: [1] 0.0992 | [2] 0.055 | [3] 0.145 | [4] 0.119

CC(=O)Oc1cc(OC(C)=O)c2c(c1)OC(c1ccc(OC(C)=O)c(OC(C)=O)c1)C(OC(C)=O)C2 (stereo not given)
inactive: [1] 0.1 | [2] 0.0336 | [3] 0.18 | [4] 0.104

CC(C)(O)[C@@H]1Cc2cc3ccc(=O)oc3cc2O1
inactive: [1] 0.0301 | [2] -0.0352 | [3] 0.107 | [4] 0.0444

COc1ccccc1-c1cc(=O)c2cccc(OC)c2o1
inactive: [1] 0.00414 | [2] -0.0253 | [3] 0.211 | [4] 0.0664

COc1ccccc1-c1cc(=O)c2c(OC)cccc2o1
inactive: [1] 0.121 | [2] -0.0186 | [3] 0.129 | [4] 0.0665

COc1cccc(-c2cc(=O)c3ccccc3o2)c1N
0.278: [1]
active: [3] -0.37
inactive: 0.025 µM, library screen: screen1, EWS-FLI1 expression: high (no doxycycline) 0.268 | 0.025 µM, library screen: screen1, EWS-FLI1 expression: low (doxycycline-induced shRNA knockdown) -0.0228 | [2] -0.0268 | [5] 0.18 | [6] 0.11 | [4] 0.0789 | [7] 0.195 | [8] 0.139 | 25 µM, library screen: screen1, EWS-FLI1 expression: high (no doxycycline) -0.0514 | 25 µM, library screen: screen1, EWS-FLI1 expression: low (doxycycline-induced shRNA knockdown) 0.0727

Cc1cc(OC(=O)c2c(C)cc(OC(=O)c3c(C)cc(O)cc3O)cc2O)cc(O)c1C(=O)O
inactive: [1] 0.154 | [2] 0.153 | [3] 0.0106 | [4] 0.113

CC[n+]1c(-c2ccccc2)c2cc(N)ccc2c2ccc(N)cc21
inactive: [1] 0.0617 | [2] 0.0391 | [4] -0.0126
active: [3] -1.89

NCCNC(=O)Cc1ccc(NC(=O)Cc2ccc(Nc3ncnc4c3ncn4C3OC(CO)C(O)C3O)cc2)cc1 (stereo not given)
inactive: [5] 0.211 | [6] 0.142 | [7] 0.0909 | [8] 0.0423

O=C1/C(=C\c2ccccc2F)SC(=S)N1CN1CCOCC1
inactive: [1] 0.128 | [2] 0.0809 | [3] 0.107 | [4] -0.00103

NCCCCCC(=O)O
inactive: [9] 0.214 | [10] 0.078 | [1] 0.0812 | [2] 0.00994 | [5] -0.00366 | [6] 0.09 | [11] 0.0847 | [12] 0.0858 | [13] 0.107 | [14] 0.0768 | [3] 0.144 | [4] 0.111 | [7] 0.0922 | [8] 0.111 | [15] 0.141 | [16] 0.0677 | [17] 0.085 | [18] 0.128 | [19] 0.0538 | [20] 0.145

CC(=O)NCCCCCC(=O)O
inactive: [1] 0.0566 | [2] 0.106 | [3] 0.0136 | [4] 0.0704

NCCCCC(=O)O
active: [5] -0.118
inactive: [1] 0.172 | [2] 0.0951 | [6] 0.128 | [3] 0.237 | [4] 0.0298 | [7] 0.0908 | [8] 0.116

CCCCCCCC/C=C\CCCCCCCC(=O)O
inactive: [5] 0.0706 | [6] 0.117 | [7] 0.0994 | [8] 0.08

NCCCC(=O)O
inactive: [1] 0.0628 | [2] 0.0888 | [5] 0.148 | [6] 0.12 | [3] 0.21 | [4] 0.0413 | [7] 0.0279 | [8] 0.142

O=C(O)CCCCCCCC(=O)O
inactive: [1] 0.000753 | [2] 0.0938 | [6] 0.0952 | [3] 0.149 | [4] 0.152 | [7] 0.0755 | [8] 0.0904
active: [5] -0.13
